According to PubChem BioAssay AID686940 (The Scripps Research Institute Molecular Screening Center, 2013):
The campaign covered roughly 370,000 compounds. About 2,600 (0.7%) were called active. The entries come from a sample that favours actives as a whole. A number with no mark means an inactive call.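 Rule for the calls: active = inhibition above a per-plate cutoff, mean inhibition of test wells between control levels plus 3 SD (cut at about 38% in these data); inactive = the rest.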

These molecules were tested against COUP transcription factor 2 (Homo sapiens) (UniProt P24468) (assay: COUP-TFII reporter suppression in human cells – cell-based, luciferase reporter, HEK293T, luminescence, primary screen (AID 686940;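 note: cells cotransfected with COUP-TFII expression vector driving the NGFI-A reporter; 0% = median of COUP-TF2 test wells and 100% = reporter-only cells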)). Conditions: HEK293T NGFI-A luciferase reporter, at 8.6 µM, hits give high values.
Sequence of COUP transcription factor 2 (Homo sapiens) (P24468 whole entry, looked up): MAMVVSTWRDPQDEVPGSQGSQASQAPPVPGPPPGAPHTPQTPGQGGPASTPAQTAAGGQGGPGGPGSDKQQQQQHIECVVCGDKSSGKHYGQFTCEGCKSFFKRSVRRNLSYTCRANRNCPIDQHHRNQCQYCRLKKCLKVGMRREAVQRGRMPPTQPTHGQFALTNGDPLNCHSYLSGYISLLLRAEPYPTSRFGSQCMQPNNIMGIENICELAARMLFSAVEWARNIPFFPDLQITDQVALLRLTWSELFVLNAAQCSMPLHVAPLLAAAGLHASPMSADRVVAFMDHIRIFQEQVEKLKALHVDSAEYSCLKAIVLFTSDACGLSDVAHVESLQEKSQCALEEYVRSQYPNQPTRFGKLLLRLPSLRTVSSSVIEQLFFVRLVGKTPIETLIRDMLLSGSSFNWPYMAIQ
In the case of `CCCCCc1c(-c2ccc(OC)c(OC)c2)ncn1CCc1ccccc1OC`, the inhibition was 57% (active).
`O=C(NCc1ccncc1)C(=O)NCc1ccco1` showed an inhibition of 2.85%.
`C=CCn1c(SCC(N)=O)nnc1-c1ccccc1OC` was tested, and the inhibition was 9.3%.
Work on `CCCCCCN1CCS(=O)(=O)N(Cc2ccc(C(F)(F)F)cc2)C(C(=O)OC)C1` (stereo not given) yielded an inhibition of 1.89%.
In the case of `O=C(CSc1nnc(COc2ccccc2)n1-c1ccc(Cl)cc1)Nc1ccc2c(c1)OCO2`, the inhibition was 7.15%.
With `CC(=O)N1CCCc2cc(S(=O)(=O)N3CCCC(C(=O)N4CCN(c5cccc(Cl)c5)CC4)C3)ccc21` (stereo not given) the inhibition was 76.9% (active).
In the case of `Cc1nc(-c2ccc(Cl)cc2)sc1C1(C)CC(c2ccccc2F)=NO1` (stereo not given), the inhibition was -23.8%.
Work on `C=C1C(C(C)C)N(C)C2=NC(c3ccccc3)CC(=O)N12` (stereo not given) yielded an inhibition of -5.15%.
For `COC(=O)[C@]12C[C@H](CC(=O)NCc3cccs3)C(=O)N(CCc3ccc(OC)c(OC)c3)C1=C[C@H](C(C)C)O[C@@H]2C1CC1`, the inhibition was 17.9%.
With `COc1cc(SC)ccc1C(=O)Nc1nc(C)cs1` the inhibition was 67.9% (active).
`O=S(=O)(c1ccc2c(c1)OCCCO2)N1CCN(S(=O)(=O)c2c(F)cccc2F)CC1` gave an inhibition of 9.89%.
`CCOC(=O)N1CCN(C(=O)C2CCN(Cc3ccc(OC)cc3OC)CC2)CC1` gave an inhibition of 5.07%.
`COC(=O)C12C=C3CC(c4ccccc4)=C3C(=O)N1Cc1[nH]c3ccccc3c1C2` (stereo not given) gave an inhibition of 5.87%.
With `Cn1nccc1C(=O)NC1CCCc2c1cnn2-c1ccccc1F` (stereo not given) the inhibition was 63.7% (active).
For `CN(C)CC(=O)N[C@@H]1C[C@@H]2O[C@H](CO)CC[C@@H]2O[C@@H]1CCc1ccc(C#Cc2ccccc2)cc1`, the inhibition was 27.3%.
In the case of `COc1ccc(S(=O)(=O)N2C[C@H]3CON(C)[C@H]3C[C@H]2c2cccc(Br)c2)cc1`, the inhibition was 10.7%.
Molecule `CCCC1CCC2(CCCN2CCOC(=O)NCc2ccccc2)CC1` (stereo not given) has an inhibition of -2.03%.
In the case of `CN(C)Cc1cn(-c2ccc(-c3noc4c3C(=O)N(CC(=O)N3CCOCC3)CC4)cc2)nn1`, the inhibition was 6.87%.
For `CCOC(=O)C1=C(c2ccc(OC)cc2)C(=O)c2ccccc2C1=O`, the inhibition was 74.4% (active).
`Cc1ccc(S(=O)(=O)N2CCCCC2)cc1C(=O)N(C)CC(=O)Nc1cccc(F)c1` was tested, and the inhibition was -3.43%.
With `O=C(NCc1ccc(Cl)cc1)C1CCN(S(=O)(=O)c2cccs2)CC1` the inhibition was 5.16%.
`C=CCN1C(=O)[C@@H](CC(=O)NCCCCc2ccccc2)[C@]2(C(=O)OCC)CCCCC/C=C/12` gave an inhibition of -17.9%.
Molecule `CC(=O)Oc1ccc(C(=O)Nc2nccs2)cc1` has an inhibition of -23.1%.
`COc1ccc(-n2c(SCC(=O)Nc3ccc(C)c(Cl)c3)nc3ccccc3c2=O)cc1` was tested, and the inhibition was 2.13%.
`Cc1cc(C(=O)NN=C/C=C/c2ccco2)n[nH]1` was tested, and the inhibition was -13.9%.
With `C=CCn1c(C)cc(C2=NNC(=NCC)SC2)c1C` the inhibition was 94.5% (active).
Molecule `C=CCN(C(=O)[C@@H](CCCC)[C@@H](O)c1ccc(Cl)cc1)c1ccccc1` has an inhibition of -5.06%.
In the case of `O=C(Nc1nc(-c2ccc3c(c2)OCO3)cs1)c1ccncc1`, the inhibition was 52.5% (active).
`O=C(CSc1nnc(-c2ccccn2)n1-c1ccc(Cl)cc1)Nc1ccccc1-c1ccccc1` was tested, and the inhibition was 7.79%.
With `CC1(C)CC2CC(C)(CN2c2ncnc3ccc(Br)cc23)C1` (stereo not given) the inhibition was 16.5%.
With `COc1cc(C(=O)OCCCN2CCOCC2)cc(OC)c1OC` the inhibition was -1.26%.
Molecule `C=C(C)C#CC(Cc1ccccc1)NCC1CC1` (stereo not given) has an inhibition of 7.7%.
`Cc1ccc(S(=O)(=O)N2CCCC(C(=O)N3CCN(C)CC3)C2)cc1` (stereo not given) showed an inhibition of 8.22%.
`CC(NC(=O)CCC(=O)N1CCN(S(=O)(=O)c2ccc(Cl)cc2)CC1)c1ccccc1` (stereo not given) was tested, and the inhibition was -14.9%.
In the case of `CCC[C@H]1C(=O)CC[C@@]23CCCN2C(=O)CCC[C@@H]13`, the inhibition was -13.2%.
Work on `O=C1NC[C@H](CCCCN2C[C@H](Cc3ccc(O)cc3)N(CCc3ccccc3)C(=O)C2=O)N(CCc2ccccc2)C1=O` yielded an inhibition of -1.56%.
For `CCOC(=O)c1cccc(NC(=O)CN(C)S(=O)(=O)c2ccc(-c3cocn3)s2)c1`, the inhibition was -17.4%.
With `CCN1/C(=C\c2ccc3ccccc3[n+]2CC)Sc2cc(C)ccc21` the inhibition was 73% (active).
Molecule `COc1cc(C(=O)NCC(=O)N2CC=C(c3ccccc3)CC2)cc(OC)c1OC` has an inhibition of 9.83%.
Work on `Cc1ccc(-c2nc3c(C)cc(Br)cn3c2Cc2ccccc2)cc1` yielded an inhibition of -5.6%.
For `COC(=O)c1cccc(Cn2ccc3ccc(-c4ccc5ccn(C(=O)C6CCCCC6)c5c4)cc32)c1`, the inhibition was -12.6%.
`O=C(OC12CCCN(C1)/C(=C/c1cccnc1)C2)C1CCCC1` (stereo not given) gave an inhibition of 0.25%.
For `O=C(Cc1cccs1)Nc1ccc([N+](=O)[O-])cc1`, the inhibition was 1.87%.
Work on `COc1ccc(-c2csc3ncnc(N4CCN(S(=O)(=O)c5cccc(F)c5)CC4)c23)cc1` yielded an inhibition of -7.61%.
With `CCCOC(=O)c1[nH]c2c(c1C)C(=O)CC(c1cc(OC)c(OC)c(OC)c1)C2` (stereo not given) the inhibition was 62.1% (active).
For `COc1ccc(C2Nc3ccccc3C(=O)N2Cc2cccs2)cc1COc1c(C)cccc1C` (stereo not given), the inhibition was 14%.
Work on `COc1ccnc(C(=O)N2CCC(Oc3cccnc3)CC2)c1` yielded an inhibition of -26.8%.
With `CCOc1ccc(NS(=O)(=O)c2ccc(Cl)c(C(=O)N(C)Cc3cccnc3)c2)cc1` the inhibition was -10.5%.
`CCc1ccc(-c2nc(SCC(=O)NC3CCCC3)n[nH]2)cc1` was tested, and the inhibition was 53.3% (active).
`Cc1cc(C(=O)NC2CC(C)(C)Cc3c2cnn3-c2ccccc2)n[nH]1` (stereo not given) showed an inhibition of -4.58%.
